Results on 14 compounds are retold here after PubChem BioAssay.

A short description of experiment [1]: inhibitors of TNFa-induced NFkB p65 translocation, primary screen, imaging, HUVEC, MLSMR starter and 10KST1 sets (AID 438;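 active = inhibition above 20% together with a positive visual image hit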;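 also: compound added about 3h40 before a 20 min TNFalpha stimulation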;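 as to inhibition: signal is the nuclear over cytoplasmic p65 intensity ratio per well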). The following applies: HUVEC TNFa-induced p65 nuclear translocation; cell count: measured here: nuclei count (cytotoxicity indicator), at 2.08 µM; inhibition: at 2 µM, stronger effect = higher value, 0% TNFa-plus-vehicle, 100% no-TNFa wells.
Experiment [2] is described as follows: reduction of polyQ htt aggregates in cells – imaging, exon1htt(103Q)mCFP cells, high-content imaging, primary screen (AID 483;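 active = visual image review flags a hit and inhibition of aggregation exceeds 20%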;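 also: compound exposure lasted 3 days before fixation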;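 as to nuclei count: percent of the per-plate median nuclei count of sample wells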). The settings on record: exon1htt(103Q)mCFP cell line, aggregate imaging, at 2 µM; inhibition of aggregation: stronger effect = higher value; nuclei count: measured here: cell count, toxicity.
A short description of experiment [3]: endothelial E-selectin expression blockers – imaging, HUVEC, immunofluorescence, MLSMR starter and 10KST1 sets, primary screen (AID 487;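 active = visually confirmed hit in the image check and inhibition above 20%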;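 as to inhibition: signal is fraction of cell area covered by stained E-selectin grains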;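 as to nuclei count: 100% = median nuclei count of all wells on the same plate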). The settings on record: HUVEC TNFalpha-induced E-selectin immunofluorescence imaging, at 2 µM; inhibition: stronger effect = higher value; nuclei count: measured here: cell number, toxicity.
In experiment [4] the target is Voltage-gated potassium channel subunit beta-2 (Rattus norvegicus) (UniProt P62483). Kind of experiment: inhibitors of rat Kvbeta2 reductase activity – biochemical, NADPH fluorescence, primary screen (AID 622;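 active = fluorescence slope higher than the sample average by over 3 SD, cut at about -0.22 in these data, passing the limit was not always enough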;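 also: slope of raw intensity against log time taken from 70 to 1610 s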). The settings on record: recombinant KvBeta, 4-cyanobenzaldehyde reduction, at 10 µM, stronger effect = higher value.
The target is the same in experiment [5]. Kind of experiment: enhancers of rat Kvbeta2 NADPH turnover – biochemical, NADPH fluorescence, primary screen (AID 623).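 Also: fluorescence intensity change per second fitted from 20 to 320 s.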 The following applies: Recombinant KvBeta, NADPH fluorescence decrease slope, 10 min; at 10 µM; stronger effect = lower value.
Experiment [6] concerns the target Alpha-2C adrenergic receptor (Homo sapiens) (UniProt P18825). The experiment can be described thus: compounds altering alpha2C-coupled GIRK flux – cell-based, HEK293 alpha2C/GIRK1/2, thallium flux, primary screen (AID 624;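 active = fluorescence slope after compound addition differing from the mean of all screened samples at 99.7% confidence, in either direction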;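 also: slope of fluorescence ratio to pre-addition baseline per second over 15 to 24 s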). The following applies: thallium flux BTC fluorescence, at 10 µM, actives lie on both sides.
The nature of experiment [7]: blockers of RIG-like receptor reporter activation – cell-based, Sendai virus stimulus, luciferase, 10K MLSCN set, TLR/RLR signaling modifier project, primary screen (AID 602276;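 active = inhibition at or above 50% at 10 µM; inactive = inhibition below 50%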;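 also: firefly luciferase from ISG56 promoter only with Renilla not read in this screen; 0% = Sendai virus plus DMSO and 100% = medium plus DMSO without virus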). The following applies: HEK293 RL24 IRF3 luciferase reporter, at 10 µM, stronger effect = higher value.
Experiment [8] is described as follows: TLR3 IRF3 reporter activation blockers – cell-based, poly I:C stimulus, luciferase, 10K MLSCN set, primary screen (AID 602277;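 active = inhibition of the reporter signal at or above 50%; inactive = inhibition below 50%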). The following applies: HEK293-TLR3 RL24 IRF3 luciferase reporter, at 10 µM, stronger effect = higher value.

Calls of active or inactive are those of the source.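 The calls were made as follows, unless noted: active = NADPH fluorescence slope more negative than the mean of all samples by about 3 SD, 99.7% confidence; inactive = the rest.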

Voltage-gated potassium channel subunit beta-2 (Rattus norvegicus), sequence (P62483 whole entry, looked up): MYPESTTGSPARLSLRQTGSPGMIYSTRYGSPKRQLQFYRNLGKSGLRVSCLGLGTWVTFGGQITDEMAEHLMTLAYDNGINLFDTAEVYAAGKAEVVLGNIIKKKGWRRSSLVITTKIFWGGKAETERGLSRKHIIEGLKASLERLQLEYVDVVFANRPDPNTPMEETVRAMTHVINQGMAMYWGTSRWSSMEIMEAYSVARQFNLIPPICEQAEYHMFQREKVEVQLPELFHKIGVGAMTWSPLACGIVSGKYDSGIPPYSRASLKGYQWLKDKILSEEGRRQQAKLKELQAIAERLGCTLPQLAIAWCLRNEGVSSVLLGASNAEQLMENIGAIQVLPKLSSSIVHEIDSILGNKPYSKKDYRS
Alpha-2C adrenergic receptor (Homo sapiens), sequence (P18825 whole entry, looked up): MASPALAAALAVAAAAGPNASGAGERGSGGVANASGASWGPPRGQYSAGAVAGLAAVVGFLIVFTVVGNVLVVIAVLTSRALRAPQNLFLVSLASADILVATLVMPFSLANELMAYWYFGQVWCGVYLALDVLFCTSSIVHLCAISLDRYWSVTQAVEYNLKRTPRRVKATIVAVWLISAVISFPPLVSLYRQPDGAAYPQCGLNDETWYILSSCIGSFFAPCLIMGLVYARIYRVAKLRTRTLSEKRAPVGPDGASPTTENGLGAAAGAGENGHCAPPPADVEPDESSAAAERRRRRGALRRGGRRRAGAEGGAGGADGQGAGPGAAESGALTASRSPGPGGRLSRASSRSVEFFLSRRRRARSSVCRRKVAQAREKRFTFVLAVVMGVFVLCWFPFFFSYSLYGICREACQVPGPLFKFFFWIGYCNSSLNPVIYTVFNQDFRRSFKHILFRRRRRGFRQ

In general, inhibition refers to the relative decrease from the control value, in per cent. Take `COc1ccc(Br)cc1CNC(=O)CCc1nc(-c2ccc(C)cc2)no1`: the cell count in experiment [1] is 517. Further, the inhibition in experiment [1] was -4% (inactive); in experiment [3], -2.8% (inactive); in experiment [7], 15.2% (inactive); in experiment [8], 28.1% (inactive). For the same compound, the inhibition of aggregation in experiment [2] was -13.7% (inactive). Besides, the nuclei count in experiment [2] was 98.4%; in experiment [3], 120%. Besides, in experiment [4], the fluorescence slope is -0.314 (inactive). For the same compound, in experiment [5], the NADPH fluorescence slope is -6.4e-07 (inactive). In addition, the slope in experiment [6] is 0.00305 (inactive).
Turning to `CCn1cc(C(=O)N2CCOCC2)c(=O)c2cc(S(=O)(=O)N(C)C3CCCCC3)ccc21`, in experiment [1], the cell count came out at 518. For the same compound, the inhibition is 7.1% (inactive) in experiment [1], -29.5% (inactive) in experiment [3], 12.2% (inactive) in experiment [7] and 28.4% (inactive) in experiment [8]. Further, the inhibition of aggregation in experiment [2] was 3.9% (inactive). In addition, the nuclei count in experiment [2] is 84.2%; in experiment [3], 87.7%. The fluorescence slope in experiment [4] is -0.581 (inactive). Further, the NADPH fluorescence slope in experiment [5] was -7.6e-06 (inactive). Further, the slope in experiment [6] was 0.00672 (inactive).
As to `COC(=O)c1nnn(-c2ccccc2)c1N`, the cell count in experiment [1] was 314. Moreover, the inhibition in experiment [1] is 10.6% (inactive); in experiment [3], -13.3% (inactive); in experiment [7], 6.82% (inactive); in experiment [8], 11.8% (inactive). Further, in experiment [2], the inhibition of aggregation is 19% (inactive). The results for the nuclei count in experiment [2] and in experiment [3] were 92% and 117%, respectively. The fluorescence slope in experiment [4] is -0.506 (inactive). In addition, the NADPH fluorescence slope in experiment [5] is -2.7e-05 (inactive). The slope in experiment [6] is 0.00571 (inactive).
As for `Cc1ccccc1Cc1c(C)nc2c(C(=O)N3CCN(Cc4ccc5c(c4)OCO5)CC3)cnn2c1C`, in experiment [1], the cell count came to 631. Moreover, the inhibition in experiment [1] was -4.4% (inactive); in experiment [3] it was -11.8% (inactive); in experiment [7], 10.8% (inactive); in experiment [8], 27.9% (inactive). The inhibition of aggregation in experiment [2] was 19.5% (inactive). For the same compound, the results for the nuclei count in experiment [2] and in experiment [3] were 132% and 95.4%, respectively. Besides, in experiment [4], the fluorescence slope is -0.415 (inactive). The NADPH fluorescence slope in experiment [5] is -1.3e-05 (inactive). For the same compound, the slope in experiment [6] was 0.00443 (inactive).
Regarding `O=C(CN(CCc1ccccc1)C(=O)CNS(=O)(=O)c1ccccc1)NCC1CCCO1` (stereo not drawn), the cell count in experiment [1] turned out to be 322. The inhibition in experiment [1] was 11.7% (inactive); in experiment [3], -46.7% (inactive); in experiment [7] it was -8.2% (inactive); in experiment [8], 13.9% (inactive). Besides, the inhibition of aggregation in experiment [2] was -13.1% (inactive). For the same compound, the figures for the nuclei count in experiment [2] and in experiment [3] were 99.8% and 109%, respectively. Moreover, the fluorescence slope in experiment [4] is -0.481 (inactive). Further, the NADPH fluorescence slope in experiment [5] was 2e-05 (inactive). Moreover, the slope in experiment [6] was 0.0066 (inactive).
`CN(C)/C=C1\N=C(c2ccc3c(c2)OCO3)OC1=O`: the cell count in experiment [1] was found to be 462. Also, the inhibition in experiment [1] was 15.8% (inactive); in experiment [3], 46.5% (inactive); in experiment [7], -20.5% (inactive); in experiment [8], -55.4% (inactive). Moreover, in experiment [2], the inhibition of aggregation was -17.4% (inactive). Besides, the figures for the nuclei count in experiment [2] and in experiment [3] were 104% and 108%, respectively. Besides, the fluorescence slope in experiment [4] was -0.451 (inactive). In addition, the NADPH fluorescence slope in experiment [5] was 1.5e-05 (inactive). Besides, the slope in experiment [6] was 0.0038 (inactive).
Take `CCOc1ccc(N(C(C)=O)C2C=CS(=O)(=O)C2)cc1` (stereo not drawn): the cell count in experiment [1] came out at 610. The inhibition in experiment [1] was -0.2% (inactive); in experiment [3] it was -4% (inactive); in experiment [7], 3.45% (inactive); in experiment [8], 19.5% (inactive). For the same compound, the inhibition of aggregation in experiment [2] is -4.3% (inactive). Further, the values for the nuclei count in experiment [2] and in experiment [3] were 104% and 139%, respectively. In experiment [4], the fluorescence slope was -0.496 (inactive). Also, the NADPH fluorescence slope in experiment [5] is -1.8e-05 (inactive). The slope in experiment [6] is 0.00613 (inactive).
Take `CC(=O)c1cc(F)c(N2CCN(C(=O)Cc3ccccc3)CC2)cc1C`: the cell count in experiment [1] came to 774. The inhibition in experiment [1] was -3.9% (inactive); in experiment [3], -25.8% (inactive); in experiment [7] it was 3.34% (inactive); in experiment [8], 0.856% (inactive). Also, the inhibition of aggregation in experiment [2] is -30.4% (inactive). The figures for the nuclei count in experiment [2] and in experiment [3] were 84.3% and 110%, respectively. For the same compound, the fluorescence slope in experiment [4] was -0.493 (inactive). For the same compound, the NADPH fluorescence slope in experiment [5] was -6.1e-05 (inactive). Besides, in experiment [6], the slope was 0.00566 (inactive).
On to `CCc1cc(C(=O)OC)c(NC(=O)CCC(=O)O)s1`, for which the cell count in experiment [1] was determined as 719. In addition, the inhibition is -5.2% (inactive) in experiment [1], -24% (inactive) in experiment [3], -0.441% (inactive) in experiment [7] and 97.6% (active) in experiment [8]. Besides, in experiment [2], the inhibition of aggregation was 3.9% (inactive). Further, the nuclei count in experiment [2] was found to be 117%; in experiment [3], 106%. Also, in experiment [4], the fluorescence slope is -0.392 (inactive). Moreover, the NADPH fluorescence slope in experiment [5] was 3.6e-05 (inactive). In experiment [6], the slope is 0.0103 (inactive).
With `CCOC(=O)N1CCC(c2cc(=O)n3[nH]c(C)c(-c4ccc(F)cc4)c3n2)CC1`, the cell count in experiment [1] is 743. Moreover, the inhibition in experiment [1] is -13.4% (inactive); in experiment [3] it was -82.2% (inactive); in experiment [7], 11.5% (inactive); in experiment [8] it was 31% (inactive). In experiment [2], the inhibition of aggregation is -25.8% (inactive). Besides, the nuclei count in experiment [2] was found to be 120%; in experiment [3], 119%. In experiment [4], the fluorescence slope is -0.589 (inactive). Moreover, the NADPH fluorescence slope in experiment [5] is 1.5e-07 (inactive). Moreover, the slope in experiment [6] was 0.00863 (inactive).
With `O=S(=O)(Nc1ccccn1)c1ccc(Oc2ccccc2)cc1`, the cell count in experiment [1] came out at 248. For the same compound, the inhibition is -6.3% (inactive) in experiment [1], -2.9% (inactive) in experiment [3], 16.9% (inactive) in experiment [7] and 20.6% (inactive) in experiment [8]. In addition, the inhibition of aggregation in experiment [2] is 0.4% (inactive). In addition, the results for the nuclei count in experiment [2] and in experiment [3] were 59.1% and 93.8%, respectively. The fluorescence slope in experiment [4] was -0.598 (inactive). Also, in experiment [5], the NADPH fluorescence slope is -1.6e-05 (inactive). The slope in experiment [6] is 0.0052 (inactive).
In the case of `COc1ccc(C)cc1NC(=O)CCC(=O)Nc1ccc2nc(N3CCN(C)CC3)cc(C)c2c1`, the cell count in experiment [1] came out at 623. Moreover, the inhibition in experiment [1] is 1.5% (inactive); in experiment [3], -62.6% (inactive); in experiment [7], -21.1% (inactive); in experiment [8], -51.1% (inactive). Besides, the inhibition of aggregation in experiment [2] was -9.5% (inactive). Besides, the nuclei count in experiment [2] is 104%; in experiment [3] it was 108%. For the same compound, the fluorescence slope in experiment [4] was -0.428 (inactive). For the same compound, the NADPH fluorescence slope in experiment [5] is 6e-06 (inactive). In addition, the slope in experiment [6] was 0.00326 (inactive).
Turning to `CCOC(=O)Cc1c(C)c2c(O)cc(O)cc2oc1=O`, the cell count in experiment [1] is 450. Moreover, the values for the inhibition in experiment [1], in experiment [7] and in experiment [8] were 9% (inactive), 15.2% (inactive) and 9.57% (inactive), respectively. The inhibition of aggregation in experiment [2] is -19.7% (inactive). The nuclei count in experiment [2] came out at 111%; in experiment [3] it was 150%. In addition, the fluorescence slope in experiment [4] is -0.0503 (inactive). The NADPH fluorescence slope in experiment [5] was 6.3e-06 (inactive). Besides, in experiment [6], the slope is 0.00591 (inactive).
As for `Cc1ccccc1-n1nc(C)c2cc(C(=O)NCc3cccnc3)sc21`, the cell count in experiment [1] came to 374. The inhibition in experiment [1] was -1.1% (inactive); in experiment [3], -51.5% (inactive); in experiment [7], 10.7% (inactive); in experiment [8], 44.3% (inactive). Further, in experiment [2], the inhibition of aggregation is -18.9% (inactive). Also, the nuclei count in experiment [2] turned out to be 116%; in experiment [3], 113%. For the same compound, the fluorescence slope in experiment [4] is -0.493 (inactive). Also, in experiment [5], the NADPH fluorescence slope was -6.5e-05 (inactive). Besides, the slope in experiment [6] is 0.0199 (active).
